In ChEMBL document CHEMBL4513216, “Probing the Open Global Health Chemical Diversity Library for Multistage-Active Starting Points for Next-Generation Antimalarials” (ACS Infect Dis, 2020):
Screen size: about 65,000 compounds; about 2,100 (3.2%) showed an effect of 50% or more. The median lay at about -52%. The sample holds strong results, similar compounds and a random draw of the others, so the mix is not that of the screen.

Test system: Plasmodium falciparum
Experiment: Screen against P. falciparum Asexual Blood Stage (ABS), at 5uM
Format: functional, Dd2
Conditions: tested at 5 uM

| Compound | INHIBITION |
| --- | --- |
| CN(C)CCN1CCO[C@H]2CN(Cc3cnn(C)c3)C[C@H]21 | -88.4% |
| CC(NC(=O)NCCCn1cncn1)c1ccc(C(F)(F)F)cc1 (stereo not drawn) | 57.2% |
| Cc1ccc(CN2CCN(C(=O)c3ccc(CO)cc3)C(C)C2=O)cc1 (stereo not drawn) | -121% |
| O=C1CC(CNc2cncc(Br)c2)c2ccccc2N1 (stereo not drawn) | 12.2% |
| CC(C(=O)N1CCc2sccc2C1)N1CCCN(C2CC2)CC1 (stereo not drawn) | 22.7% |
| Cc1ccc(-c2nnc(CN3CC(n4cc(C)cn4)C3)o2)cc1 | -29.5% |
| N#Cc1ccc(N2CCCC3(CCN(c4cccnc4)CC3)C2)cc1 | -71.3% |
| COc1cccc(N2CCN(Cc3nccn3C(C)C)CC2=O)c1 | -72.4% |
| CC(=O)N1CCO[C@@H]2CN(Cc3ccccc3F)C[C@@H]2C1 | -77.7% |
| CCS(=O)(=O)N1CCC(C(=O)NC(Cc2ccsc2)c2nccs2)CC1 (stereo not drawn) | -83.8% |
| CN(C)Cc1cccc(-c2cccnc2C(=O)NCc2cn(C)cn2)c1 | -167% |
| COc1ccc(-c2ccnc(C3CCNCC3)c2)cc1 | 30.9% |
| CS(=O)(=O)N1CCC2(CC1)CN(CC1CCOC1)c1ccccc12 (stereo not drawn) | -50.1% |
| O=C(c1cccnc1SC/C=C/c1ccccc1)N1CCOCC(O)C1 (stereo not drawn) | 55.5% |
| O=C(N[C@@H]1CNCCC[C@H]1O)c1ccc(OCc2ccccc2)cc1 | 63.2% |
| Cc1cccc(C)c1OCC(C)Nc1nc(N)nc2c1CCNC2 (stereo not drawn) | 67% |
| Cc1cc(CN2C[C@@H]3CC[C@H]2CN(C2Cc4ccccc4C2)C3)on1 | 62.7% |
| Cc1cccc(C2(CNC(=O)C(C)S(C)(=O)=O)CCCC2)c1 (stereo not drawn) | -66% |
| Cc1noc(C)c1-c1ccnc(C2CCNCC2)c1 | -51.7% |
| O=C(NC1CCCC1)O[C@H]1COCCN(c2nc3ccccc3s2)C1 | -31.6% |
| CN(C)Cc1ccc(C(=O)N2CCCC(COc3ccc(F)cc3)C2)o1 (stereo not drawn) | 17.1% |
| COc1ccc(CNCC2CCN(CCO)CC2)cc1F | 58.2% |
| COCCN1CC[C@H](OC)[C@@H]1Cc1ccccc1 | 62.8% |
| CC(C)CN1CCC(NC(=O)c2ccc(F)cc2I)CC1 | 23.2% |
| Cc1[nH]c2ccccc2c1CCNc1ncnc2c1CCNCC2 | -68.4% |
| CCN(C(=O)CCOC)C(c1ccc(Cl)cc1)c1ccccn1 (stereo not drawn) | -56.9% |
| COc1ccc(OCC2CCCN(Cc3ccncc3)C2)cc1 (stereo not drawn) | 4.05% |

| Compound | INHIBITION |
| --- | --- |
| N#Cc1cn(C2CC2)c(=O)n(CC(O)c2ccccc2C(F)(F)F)c1=O (stereo not drawn) | 51% |
| Cc1cnc(C(=O)N(CCN(C)C)Cc2ccc(Cl)cc2)cn1 | -35.7% |
| CN(C)CC1(O)CCN(S(=O)(=O)c2ccc(Cl)cc2)C1 (stereo not drawn) | 42.9% |
| Cc1ccccc1CN1CCCC1c1cncc(Nc2nncs2)n1 (stereo not drawn) | -20.5% |
| O=C(c1cc[nH]n1)N1CCc2onc(COc3cccnc3)c2C1 | -33.4% |
| CCC(CN1CCCC1)n1cncc1-c1cnn(Cc2ccccc2)c1 (stereo not drawn) | 44.8% |
| NC(=O)c1cn2cc(-c3ccccc3Cl)n(CC3CC3)c(=O)c2n1 | -27.5% |
| Cc1csc(C(=O)N2CC(S(=O)(=O)C3CCCCC3)C2)c1 | -52% |
| CCN1CCN(C2CCN(Cc3nnc(C(C)(C)C)o3)CC2)C1=O | -29.7% |
| Cn1cc(CN2CCC3(CC2)CCN(Cc2ccccn2)CC3)cn1 | -19.8% |
| COC1CCCN(Cc2cc(O)c3cc(C)cc(C)c3n2)C1 (stereo not drawn) | -88.5% |
| COCCN1CCCC12CCN(Cc1cncn1C)CC2 | -12.2% |
| COc1ccc(C(=O)N2C[C@@H](c3ccccc3)[C@@H]3NCCCC[C@@H]32)cc1 | -70.2% |
| COc1cccc(CN2CCN(c3ccc4nncn4n3)C(C)C2)c1 (stereo not drawn) | -39.5% |
| Cc1cc(C)c(CNC(=O)CCC2CCCO2)c(=O)[nH]1 (stereo not drawn) | 53.2% |
| Cc1ccc(CN(Cc2ccccn2)C2CC(C)(C)NC(C)(C)C2)s1 | 69.8% |
| c1cnc(N2CC[C@@H]3O[C@@H](COCc4cccnc4)CC[C@@H]32)nc1 | -60.3% |
| COc1cccc(Cn2ncnc2CCC(C)N2CCN(C)CC2)c1 (stereo not drawn) | -99.9% |
| CCc1cc(=O)n(CC(=O)N2CCC(C)CC2)c(-c2ccccc2)n1 | -53.5% |
| COC[C@@]12CCC[C@@H]1CN(C(=O)CN(C)C)C2 | -1.68% |
| O=C(CCn1cccn1)N1CCN(CC(F)F)CC1 | -177% |
| CC(C)(NCc1cccc(C#N)c1)c1ccc2c(c1)OCO2 | 51.5% |
| COCCOCC1(CNC(=O)c2ccc(OC)cc2)C[C@@H](O)[C@@H](O)C1 (stereo partly drawn) | -102% |
| CN(C)c1cc(C(=O)N2CCCCC2)ccn1 | -78.5% |
| O=C(CN1CCN(C(=O)c2cccc(-c3ccoc3)c2)CC1)C1CC1 | -3.7% |
| Cn1cc(C2CCCN2CCC(=O)N2CCc3sccc3C2)cn1 (stereo not drawn) | -37.7% |
